Pf growth 96h = P. falciparum growth inhibition at 96 hour, primary screen for plastid delayed-death inhibitors; P. falciparum luciferase reporter growth, 96 h; Potency, µM (top dose mostly 28.7 µM), hits mostly inhibitors; 6.9% of 320,000 active; AID 504834
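96 h incubation, 37 C, 5% CO2, of luciferase-reporter P. falciparum-infected RBCs (2% hematocrit, 0.05% parasitemia final) with test compounds; endpoint luminescence.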
RE007 growth inh = less growth of the S. pombe RE007 Vpr strain; S. pombe RE007 Vpr strain, BacTiter-Glo ATP luminescence, 24 h; Potency, µM (doses to about 92.2 µM), actives largely listed as inhibitors; 0.21% of 360,000 active; AID 651644; active means well fitted falling curve with a large enough effect; inconclusive means small, poorly fitted or top-dose-only effect; inactive means no such curve, though single readings can be large or run the other way; further: nearly all actives have a fitted effect of over 50% in size
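Fission yeast strain RE007, carrying one chromosomally integrated HIV-1 vpr copy, was seeded at OD 0.01 in PMG+AL medium with 23 nL pinned compound. After 24 h at 30 °C and 99% humidity, viability was read by BacTiter-Glo luminescence.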
NS1 function inh = blocks influenza NS1 protein function; Potency, µM (top dose mostly 46.1 µM); 0.4% of 270,000 active; calls by dose curve; further: actives are rising curves; nearly all actives have a fitted effect of over 50% in size
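S. cerevisiae expressing influenza A NS1, grown in glucose, washed, then diluted 1:100 into pH 6.0 -URA galactose medium with 23 nl compound. Growth recovery read as OD600; NS1-free strain serves as control.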
Pf growth 48h = inhibits P. falciparum growth in the first generation, 48 h; P. falciparum luciferase growth in erythrocytes, 48 h; Potency, µM (top dose mostly 28.7 µM), most hits filed as inhibitors; 5.9% of 310,000 active; AID 504832
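Luminescence readout; reporter = integrated firefly luciferase in P. falciparum. RBC culture at 2% hematocrit, 0.1% parasitemia final, 37 C/5% CO2; decreased signal taken as growth inhibition.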
SARS PLP yeast = inhibitors of SARS-CoV papain-like protease in yeast | S. cerevisiae expressing SARS-CoV PLpro, growth rescue | Potency, µM (highest dose often 32.9 µM), actives largely listed as activators | 0.19% of 330,000 active | AID 485353; calls by dose curve; further: nearly all actives have a fitted effect of over 55% in size
Of the large screens only hits and unclear results are named; the others gave an inactive call. Hits are enriched below; roughly 9.5% of the tested compounds scored in any of these assays. Unless noted, the call rests on the fitted dose curve; in most records, active means well fitted inhibition curve with a large enough effect; inconclusive means small, poorly fitted or top-dose-only effect, or another doubt; inactive means no such curve, though single readings can be large or run the other way.

O=C1CCc2cc(S(=O)(=O)Nc3ccccc3F)cc3c2N1CCC3	none (no result: NS1 function inh)
CCN(c1ccccc1)S(=O)(=O)c1ccc(C(=O)Nc2ncccc2O)cc1	Pf growth 96h 5.86µM, Pf growth 48h inconclusive
Cc1cccc(NC(=O)CN(C)C(C)C(=O)Nc2ccc(S(=O)(=O)N3CCCC3)cc2)c1C (stereo unspecified)	Pf growth 96h inconclusive, Pf growth 48h 13.1µM (no result: NS1 function inh)
COc1ccc(CCNC(=O)CC2Nc3ccccc3NC2=O)cc1 (stereo unspecified)	Pf growth 96h inconclusive, NS1 function inh inconclusive (no result: Pf growth 48h)
O=C(NCCS(=O)(=O)NCc1ccccn1)c1ccccc1	none (no result: NS1 function inh)
CCc1cc(C(=O)OC)c(NC(=O)CSc2nccn2C)s1	Pf growth 96h inconclusive
Cc1ccc(Cl)cc1S(=O)(=O)N1CCC(C(=O)NC2CCN(Cc3ccccc3)CC2)CC1	Pf growth 48h 7.4µM
CCCCCC(O)(c1ccccc1)C(CN1CCOCC1)c1ccccc1 (stereo unspecified)	Pf growth 48h 2.6µM
Cc1c(C(=O)N2CCN(c3ccccn3)CC2)oc2ccccc12	Pf growth 48h 8.3µM (no result: Pf growth 96h)
O=C(O)c1cccc(NC(=O)C23CC4CC(C2)CC(n2cnc(Cl)n2)(C4)C3)c1	Pf growth 96h inconclusive (no result: Pf growth 48h)
CCOC(=O)/C=C/C(=O)OCC(=O)Nc1c(Cl)cccc1Cl	Pf growth 48h 13µM (no result: NS1 function inh)
COc1ccc(CN(CC(=O)NC2CCCC2)C(=O)c2ccc(-c3ccccc3)[nH]2)cc1	Pf growth 48h inconclusive (no result: NS1 function inh)
O=C(/C=C/c1c[nH]c2ccccc12)c1cccc2ccccc12	Pf growth 96h 9.28µM
NCS(=O)(=O)O	none (no result: Pf growth 96h, RE007 growth inh, Pf growth 48h, SARS PLP yeast)
Cc1ccc(SCc2cc(=O)c3c(=O)n(-c4ccccc4)[nH]c3[nH]2)cc1	Pf growth 96h 9.3µM (no result: NS1 function inh)
CCOC(=O)C1C(=O)C=C(c2ccc(C)cc2)CC1c1ccc([N+](=O)[O-])cc1 (stereo unspecified)	Pf growth 96h 9.3µM, Pf growth 48h inconclusive (no result: RE007 growth inh)
Brc1cccc(Cn2c(-c3cncs3)nc3ccccc32)c1	Pf growth 96h 8.28µM, Pf growth 48h 10.4µM
CC(C)(C)C1CCc2c(sc(NC(=O)c3cc(C4CC4)on3)c2C#N)C1 (stereo unspecified)	none (no result: Pf growth 48h)
CCc1ccc2oc(C(=O)Nc3nonc3CC)c(C)c2c1	none
COC(=O)C1=C(C)NC2=C(C(=O)CCC2)C1c1ccsc1 (stereo unspecified)	none (no result: RE007 growth inh)
CC(CC(=O)Nc1cccc(S(=O)(=O)N2CCCCC2)c1)c1ccccc1 (stereo unspecified)	Pf growth 96h inconclusive, Pf growth 48h inconclusive (no result: NS1 function inh)
O=C(Nc1cccc(C(F)(F)F)c1)c1cccnc1	none (no result: Pf growth 96h, SARS PLP yeast)
COc1ccc(N(C)S(=O)(=O)c2ccc3c(c2)NC(=O)CO3)c(OC)c1	none
O=C(NCc1ccco1)c1ccccc1O	Pf growth 96h 10.4µM
COc1ccccc1NS(=O)(=O)c1cc2c3c(c1)CC(=O)N3CCC2	Pf growth 48h 9.3µM
COc1ccc(C2=NN(C(=O)CN3CCCC3)C(c3ccc(OC)cc3)C2)cc1 (stereo unspecified)	Pf growth 96h inconclusive, Pf growth 48h inconclusive
CC1(C)CC(NNCCC#N)=CC(=[N+]2CCCC2)C1	Pf growth 96h inconclusive (no result: NS1 function inh)
N#Cc1cccc(C(=O)OCC(=O)c2ccc3c(c2)NC(=O)CO3)c1	none (no result: NS1 function inh)
Oc1ccc(C[C@H]2CNC(=S)N2CC2CCCN2C[C@H](Cc2ccc(O)cc2)N2C[C@H](Cc3ccccc3)N(CC3CCCCC3)C2=S)cc1 (stereo partly specified)	none (no result: Pf growth 96h, NS1 function inh, Pf growth 48h, SARS PLP yeast)
COc1ccc(C2CC(c3ccc(Cl)cc3)Nc3nc(NC(=O)c4ccco4)nn32)cc1 (stereo unspecified)	Pf growth 48h 9.3µM
O=C(NCCN1CCOCC1)c1cccc(S(=O)(=O)NCc2ccccc2)c1	none (no result: NS1 function inh)
COc1ccc(C2N(c3ccc(Cl)cc3)C(=O)C3CCCN32)cc1 (stereo unspecified)	Pf growth 96h inconclusive (no result: Pf growth 48h)
CCOc1ccc(CCNC(=O)CCCn2nc(C)c3c(C)n(-c4ccccc4)nc3c2=O)cc1	Pf growth 96h 13µM

Compound activity (PubChem)
